Laboratory results: ChEMBL document CHEMBL3433997, “St. Jude Leishmania screening dataset” (2016)

Legend:
Assay type in all cases: functional
[1] = target: Solute carrier family 2, facilitated glucose transporter member 1 (Homo sapiens) (UniProt P11166); assay: ST_JUDE_LEISH: Cytotoxicity at 2uM final concentration against transgenic Leishmania Mexicana promastigotes LmGLUT1 that are glucose transport deficient and complemented with the human glucose transporter GLUT1. Activity is measured by DNA content using SYBR green in vitro
[2] = target: Hexose transporter 1 (Plasmodium falciparum) (UniProt O97467); assay: ST_JUDE_LEISH: Cytotoxicity at 2uM final concentration against transgenic Leishmania Mexicana promastigotes LmPfHT that are glucose transport deficient and complemented with the Plasmodium falciparum hexose transporter. Activity is measured by DNA content using SYBR green in vitro
[3] = target: Glucose transporter (Leishmania mexicana) (UniProt O61059); assay: ST_JUDE_LEISH: Cytotoxicity at 2uM final concentration against transgenic Leishmania Mexicana promastigotes LmGT2 that are glucose transport deficient and complemented with the L. Mexicana glucose transporter 2. Activity is measured by DNA content using SYBR green in vitro

Solute carrier family 2, facilitated glucose transporter member 1 (Homo sapiens), sequence (P11166 whole entry): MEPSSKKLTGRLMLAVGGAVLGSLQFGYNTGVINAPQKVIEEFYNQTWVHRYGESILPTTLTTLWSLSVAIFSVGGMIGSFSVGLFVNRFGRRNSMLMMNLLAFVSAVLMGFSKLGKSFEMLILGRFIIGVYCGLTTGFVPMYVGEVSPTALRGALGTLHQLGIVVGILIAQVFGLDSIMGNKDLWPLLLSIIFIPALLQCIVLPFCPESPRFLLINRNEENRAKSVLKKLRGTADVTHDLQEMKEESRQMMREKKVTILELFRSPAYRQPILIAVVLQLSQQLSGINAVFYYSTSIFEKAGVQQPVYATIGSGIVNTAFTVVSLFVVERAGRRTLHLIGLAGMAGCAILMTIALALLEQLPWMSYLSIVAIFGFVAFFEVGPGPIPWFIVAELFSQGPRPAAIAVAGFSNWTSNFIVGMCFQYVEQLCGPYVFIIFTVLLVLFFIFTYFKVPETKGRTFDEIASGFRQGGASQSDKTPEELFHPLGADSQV

Compound | inhibition [1] | inhibition [2] | inhibition [3]
O=C(NC1CC1)c1ccc(N2CCC(c3ccccc3)CC2)nc1 | 5.99% | 5.01% | 3.25%
O=C(/C=C/c1ccsc1)N1CCC(CCN2CCC(c3c[nH]c4ccccc34)CC2)CC1 | 2.34% | 3.57% | 6.24%
Cc1nc2nc(N)nc(N)c2c(C)c1Cc1c(Cl)cccc1Cl | 8.8% | 10.7% | 7.3%
O=C1C(=Cc2c(O)ccc3ccccc23)SC(=NCc2ccccc2)N1Cc1ccccc1 | 3.93% | 2.01% | 3.38%
O=C(/C=C/c1ccc(Cl)c(Cl)c1)NC1CCC(CN2CCC(c3nc4cc(O)ccc4[nH]3)CC2)CC1 (centres undefined) | 2.81% | 3.99% | 2.71%
N#Cc1ccc(CN2CCCN(Cc3cccc(NC(=O)c4cc5ccccc5s4)c3)CC2)cc1 | -0.46% | -0.58% | -1.54%
COc1cccc(NC(=O)COc2ccc(C(=O)Nc3nc4ccccc4[nH]3)cc2)c1 | 2.45% | 2.07% | -1.7%
CCN1CCC(N(Cc2ccc(-c3ccc(C(F)(F)F)cc3)cc2)C(=O)Cn2c(CCc3cccc(F)c3F)cc(=O)c3ccccc32)C1 (centres undefined) | 0.08% | 1.38% | -0.49%
CC(C)(C)c1ccc(CNC(=O)c2cc(CNC3CCC(N)CC3)ccc2O)cc1 (centres undefined) | 0.08% | -1.35% | 0.99%
CCCN1CCCN(Cc2cccc(NC(=O)c3ccc(-c4ccccc4)cc3)c2)CC1 | 0.74% | 0.03% | -5.12%
O=C(NC1CC1)c1cnc(N2CCC(c3ccccc3)CC2)c(Cl)c1 | 2.86% | 6.43% | 3.1%
Cc1cccc2nc(-c3ccc(-c4cccc(CNCc5ccccc5)c4)cc3)[nH]c12 | 16.8% | 9.57% | 6.25%
O=C(Nc1ccccc1)NC1CCN(CCC2(c3ccc(Cl)c(Cl)c3)COCN(C(=O)c3ccccc3)C2)C1 (centres undefined) | 4.31% | 4.43% | 4.63%
CN(CCN1CCC(c2c[nH]c3ccccc23)CC1)c1ccc(-c2nc3cc(Cl)c(Cl)cc3[nH]2)cc1 | 2.04% | 0.16% | 0.74%
CCOc1ccc(-c2nonc2NC(=O)c2ccc(OC(C)C)cc2)cc1OCC | 2.72% | 1.95% | 3.68%
O=c1cc(NCCCNCc2cc(Cl)c(Cl)cc2Cl)[nH]c2ccccc12 | 0.5% | -0.04% | 0.23%
N#Cc1cccc(Nc2nccc(NCC(O)c3ccccc3C(F)(F)F)n2)c1 (centres undefined) | 9.64% | 7.25% | 3.83%

Compound | inhibition [1] | inhibition [2] | inhibition [3]
NCC1CCCN1Cc1cccc(-c2cccc(-c3nc4cc(F)ccc4[nH]3)c2)c1 (centres undefined) | 0.19% | 0.88% | 1.02%
COc1cccc(NC(=O)Nc2cc(-c3ccc4[nH]ncc4c3)cc3c2CNC3=O)c1 | 2.19% | 2.02% | 1.68%
COc1cccc(C(=O)Nc2ccc(Nc3nc(C)cc(N(C)C)n3)cc2)c1OC | 2.81% | 4.32% | 1%
Cc1cc(N[C@@H](Cc2ccccc2)C(=O)NCc2cccs2)nc(Nc2ccccc2)n1 | 9.96% | 9.21% | 3.98%
N#Cc1cccc(NC(=O)NC2CCN(CCCCCNC(=O)/C=C/c3ccc(Cl)c(Cl)c3)CC2)c1 | 4.68% | 5.86% | 8.54%
N#Cc1cccc(C(=O)Nc2ccc(-c3nc4ccccc4[nH]3)cc2)c1 | 0.28% | -0.34% | -0.95%
COc1ccc(NS(=O)(=O)c2ccccc2Br)cc1N1CCN(C)CC1 | 0.24% | -0.27% | 3.86%
CCC(C)(C)c1ccc2nc(N)nc(N)c2c1C | 74.5% | 76.4% | 61.7%
CN1CCN(c2ccnc3ccc(NC(=O)Cc4cccc(Cl)c4Cl)cc23)CC1 | 1.15% | -1.14% | -0.31%
CC(C)Sc1nncc(-c2cnnc(SC(C)C)n2)n1 | -0.53% | -0.11% | 0.07%
O=C(Cc1c[nH]cn1)Nc1cccc(-c2cccc(-c3nc4ccccc4[nH]3)c2)c1 | 9.66% | 12.8% | 7.58%
O=C(c1cc2c(s1)-c1cccc(Cl)c1SC2)N1CCN(c2ccncc2)CC1 | 4.7% | 3.88% | 4.35%
O=C(NCc1ccccc1)NC1CCN(c2ccnc3cc(Cl)ccc23)C1 (centres undefined) | -2.48% | 0.99% | 0.94%
Cc1cc(F)ccc1-c1nc(N(C)CCN(C)C(=O)N(C)c2ccccc2)nc2c1ccc(=O)n2-c1c(F)cccc1F | 2.99% | 3.18% | 9.88%
O=C(NC1CCN(Cc2ccccc2)CC1)c1ccc(-c2nc3cc4ccccc4cc3[nH]2)s1 | 3.9% | 2.65% | 4.03%
O=C(Nc1ccc(-c2nc3ccccc3[nH]2)cc1)c1cccc(S(=O)(=O)N2CCCC2)c1 | 6.3% | 2.8% | 5.05%
